# In PubChem BioAssay AID504652 (National Center for Advancing Translational Sciences (NCATS), 2011):
# The campaign covered roughly 360,000 compounds. About 11,000 (3.1%) were called active. Many of the other results were omitted from the sample, so actives are more common in it than they were. A number with no mark means an inactive call. Rule as the data show it: active = activity change below about -30%; inactive = the rest.
# Target: D(1A) dopamine receptor (Homo sapiens) (UniProt P21728)
# Test: Antagonist of Human D 1 Dopamine Receptor: qHTS
# Conditions: HEK293 TREx D1 cells, calcium flux, dopamine EC80; at 10 µM; stronger effect = lower value
# Summary of the method: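 Tetracycline-induced HEK293 Trex D1 cells, force-coupled to calcium, dye-loaded; compounds added and read 180 s, then EC80 dopamine added and calcium flux tracked kinetically another 180 s.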
# % is scaled to controls: 0 for no effect and ±100 for the full control effect.
# D(1A) dopamine receptor (Homo sapiens), sequence (P21728 whole entry, looked up): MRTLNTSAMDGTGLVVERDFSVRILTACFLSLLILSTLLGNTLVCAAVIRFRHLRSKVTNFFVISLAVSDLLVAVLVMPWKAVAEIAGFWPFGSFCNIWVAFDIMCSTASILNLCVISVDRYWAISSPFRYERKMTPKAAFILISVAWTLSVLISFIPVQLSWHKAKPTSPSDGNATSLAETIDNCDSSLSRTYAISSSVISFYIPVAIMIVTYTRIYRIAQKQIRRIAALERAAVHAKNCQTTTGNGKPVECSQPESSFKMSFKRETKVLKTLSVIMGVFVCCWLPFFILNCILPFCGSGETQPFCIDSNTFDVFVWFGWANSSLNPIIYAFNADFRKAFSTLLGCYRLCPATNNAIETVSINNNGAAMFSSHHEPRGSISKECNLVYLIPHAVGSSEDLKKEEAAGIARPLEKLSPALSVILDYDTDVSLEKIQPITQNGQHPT
row,SMILES,"activity change, negative = inhibition"
1,Cc1c(C(=O)NCC2CCCO2)sc2nc(-c3ccccc3)cn12 (centres undefined),2.03%
2,Cc1ccc2cccc(NC(=O)C(C)Oc3ccc(C)c(C)c3)c2n1 (centres undefined),-2.12%
3,COc1ccc2c(C)cc(SCC(=O)NCC3CCCO3)nc2c1 (centres undefined),-21.4%
4,COc1ccc(N=C2SC(C(=O)Nc3ccc(F)cc3)CC(=O)N2C)cc1 (centres undefined),5.67%
5,CC(C)c1ccc(NC(=O)NC2CCCCC2)cc1,-4.57%
6,CCn1c2ccccc2c2cc(CN3CCN(Cc4cccc(Cl)c4)CC3)ccc21,-24.4%
7,CC(Nc1nc(N2CCCC2)nc2ccccc12)c1ccccc1 (centres undefined),-25.4%
8,O=C(Nc1nc2ccc(S(=O)(=O)N3CCCC3)cc2s1)C1CCCO1 (centres undefined),-41.4% (active)
9,CCOC(=O)CCC(=O)OCC(=O)NC(C)C1CC2CCC1C2 (centres undefined),-3.11%
10,CC(C)c1ccc(NC(=O)C2CCN(c3nc(-c4ccc(C(C)C)cc4)no3)CC2)cc1,-20.6%
11,Cc1ccc(NC(=O)NC(=O)c2ccccc2)cc1F,-1.14%
12,CCn1cc(C(=O)OCC(=O)Nc2cc(C)cc(C)c2)c(=O)c2ccc(C)nc21,7.91%
13,COc1cc(Cl)ccc1OCc1cc(C(=O)N(C)CCc2c(C)n[nH]c2C)no1,-50% (active)
14,COc1ccccc1/C=C/c1nc(C#N)c(NC(C)c2ccccc2)o1 (centres undefined),4.56%
15,COc1ccc(OC)c(CNC(=O)c2c3c(nc4ccccc24)C(=O)N(C2CCCCC2)C3)c1,18.9%
16,CC(=O)[C@@]12O[C@@H]1C[C@H]1[C@@H]3CC[C@H]4C[C@@H](O)CC[C@]4(C)[C@H]3CC[C@@]12C,-34.5% (active)
17,O=C(CCn1c(=O)c2ccccc2n(Cc2ccc(Cl)cc2)c1=O)NCc1ccc2c(c1)OCO2,-2.86%
18,CCOC(=O)c1ccc(N2C(=O)c3[nH]nc(-c4ccccc4)c3C2c2ccc(C(C)C)cc2)cc1 (centres undefined),49.1%
19,S=C(NN=C1CCN(Cc2ccccc2)CC1)NC1CCCCC1,2.36%
20,Cc1ccc(S(=O)(=O)NCCC(=O)OCC(=O)N(C)c2ccccc2)cc1,-1.79%
21,Cc1ccc(S(=O)(=O)NCCC(=O)NCc2ccc(Cl)cc2)cc1C,-35.7% (active)

row,SMILES,"activity change, negative = inhibition"
1,COc1ccc(-c2noc(CSc3nc(C)cc(=O)[nH]3)n2)cc1OC,12.5%
2,O=C(CCC(=O)N1CCCC1)Nc1ccc([N+](=O)[O-])cc1,15.5%
3,CCOc1cccc(CNC(=O)c2ccc(N3CCCC3)c(NC(=O)Nc3ccccc3CC)c2)c1,4.78%
4,COc1ccccc1C(C)NC(=O)Cc1ccsc1 (centres undefined),-36.8% (active)
5,Cc1ccccc1CNC(=O)Cn1c(C)c2cnn(-c3ccccc3)c(=O)c2c1C,-7.63%
6,Cc1ccc(CCn2c3c(c4ccccc42)CN(C)CC3)cn1,-37.8% (active)
7,O=C(CSc1ccccc1)Nc1cccc(S(=O)(=O)N2CCCCC2)c1,-39.5% (active)
8,COc1ccc(-c2noc(CSc3nc4ccc(C)cc4[nH]3)n2)cc1,-1.27%
9,NS(=O)(=O)c1ccc(CCNC(=O)CCCCCn2c(=O)[nH]c3ccccc3c2=O)cc1,5.32%
10,O=C(O)c1cccnc1Sc1ncnc2sc3c(c12)CCC3,11.4%
11,CCCCC12CN3CC(C)(CN(C1)C3c1ccc(O)c(OC)c1)C2=O (centres undefined),3.82%
12,CC1=Nc2cc(C(=O)NCc3ccc(C)cc3)ccc2Sc2ccc(Cl)cc21,4.46%
13,CC(=O)c1c(C)n(-c2ccc(C)cc2)c2ccc(O)cc12,-50.8% (active)
14,O=C(/C=C/c1ccc(Cl)cc1)N1CCN(c2ccccc2[N+](=O)[O-])CC1,-7.39%
15,S=C(NCc1cccs1)Nc1ccc(Cl)cc1,-26.2%
16,CC(=O)Nc1ccc(NC(=O)CCCc2nc(-c3ccc(C(C)(C)C)cc3)no2)cc1,2.77%
17,COc1ccc(-c2cn3c(C)c(C(=O)Nc4cc(C)cc(C)c4)sc3n2)cc1,9.7%
18,CNC(=O)c1ccc(-c2nc(CN3CCc4ccccc43)c(C)o2)cc1,6.56%
19,CCc1cccc(C)c1Nc1c(-c2ccc(N(C)C)cc2)nc2ncccn12,6.48%
20,CC(=O)c1cccc(NC(=O)c2nc(-c3ccccc3)n(-c3cccc(C)c3)n2)c1,-15.7%
21,Cc1ccccc1C(=O)N(Cc1ccc(N(C)C)cc1)CC1CCCO1 (centres undefined),12.9%

row,SMILES,"activity change, negative = inhibition"
1,CSc1ncccc1C(=O)NCc1ccccc1Cl,-34.3% (active)
2,O=[N+]([O-])c1cc(-c2nc(-c3ccccc3)no2)ccc1NCc1ccco1,-9.94%
3,COc1ccc(C(=O)NC2CC2)cc1OC1CCN(Cc2ccc(SC)cc2)CC1,-63.9% (active)
4,O=C(COc1ccccc1)NCc1ccc2c(c1)CCN2C(=O)c1ccc(F)cc1,-7.02%
5,COc1ccccc1C(=O)Nc1ccc(C)c(S(=O)(=O)N2CCCCC2)c1,-2.3%
6,COc1cccc2c1cc1c(=O)n(CC(=O)N3CCN(c4ccccc4)CC3)nc(C)n12,-3.55%
7,CCC(=O)NC(NCC1CCCO1)C(Cl)(Cl)Cl (centres undefined),-13.3%
8,COc1ccc(S(=O)(=O)N2CCN(c3ccc(F)cc3)CC2)cc1-c1noc(C)n1,-9.63%
9,O=C(Nc1ccc([N+](=O)[O-])cc1)C1CC12CCC2 (centres undefined),-56.8% (active)
10,COc1cc(OC)c(NC(=O)c2cnc(N3CCCC3)nc2C)cc1Cl,-35.8% (active)
11,c1ccc2cc(OCCN3CCCC3)ccc2c1,12.7%
12,Cc1ccc(N(CC(=O)NCC(C)c2ccccc2)S(=O)(=O)N(C)C)cc1 (centres undefined),-3.48%
13,CCOC(=O)c1c(C)[nH]c(C)c1S(=O)(=O)N(C)CC(=O)N1CCN(c2ccccc2)CC1,1.35%
14,Cc1nn(-c2nc(-c3ccccc3)cc(C(F)(F)F)n2)c(C)c1Cl,5.82%
15,Cc1cc(Cl)ccc1OCCCC(=O)Nc1cccc(-n2cnnn2)c1,-32.2% (active)
16,Cc1ccc(NC(=O)c2oc3ccc(S(=O)(=O)N4CCCCC4)cc3c2C)cc1Cl,0.571%
17,COc1cc(NC(=O)COc2ccccc2Cl)ccc1NC(=O)C(C)C,0.361%
18,COc1ccc(NC(=O)Cn2c(-c3ccc(OC)cc3)cn(-c3ccc(C)cc3)c2=O)cc1,3.29%
19,CCN1CCN(Cc2c(O)ccc3c(=O)c(-c4ccc(OC)c(OC)c4)c(C(F)(F)F)oc23)CC1,10.8%
20,O=C1Nc2cc(Cl)c(Cl)cc2N(O)N1c1ccccc1Cl,-7.41%
21,CCOc1ccc(CCNC(=O)Nc2ccccc2)cc1OCC,14.7%

row,SMILES,"activity change, negative = inhibition"
1,CCc1cccc(CC)c1NC(=O)Cn1c(=O)c(-c2cc(C)ccc2NC(C)=O)nc2ccccc21,-15.1%
2,CC(C)S(=O)(=O)c1oc(-c2ccc(F)cc2)nc1S(=O)(=O)c1ccc(F)cc1,6.44%
3,CCOC(=O)N1CCN(S(=O)(=O)N2CCCC(C(=O)NCCCN3CCC(C)CC3)C2)CC1 (centres undefined),2.88%
4,Cc1cccc(S(=O)(=O)c2cn(Cc3ccccc3)c3cc(N4CCOCC4)c(F)cc3c2=O)c1,0.0166%
5,CCOC(=O)c1ccc(NC(=O)CSc2nc3c([nH]c4ccccc43)c(=O)n2C)cc1,-5.11%
6,COC(=O)C1=C(C(=O)OC)[C@@H]2N(C)c3ccccc3[C@@]23C[C@@H](C(=O)OC)N(C(C)=O)C3=N1,-45.5% (active)
7,NS(=O)(=O)c1ccc(CNC(=O)c2cccc(S(=O)(=O)N3CCc4ccccc43)c2)cc1,-4.68%
8,CC(=O)Nc1ccc(NS(=O)(=O)c2cc(C)sc2C)cc1,-48.1% (active)
9,CCOc1ccc(NC(=O)CSc2c3c(nc4ccccc24)CCCC3)cc1,-2.6%
10,CC(C)C[C@H](NC(=O)C1CC(=O)N(c2ccc3c(c2)OCCO3)C1)C(=O)NC1CCCC1 (some centres undefined),-44.1% (active)
11,Cc1ccc([C@@H]2CC=C(C(=O)O)[C@H](c3cccc(Cl)c3)N2S(=O)(=O)c2ccc(C)cc2)cc1,-12.2%
12,O=S(=O)(c1ccc2nc(NCc3ccccc3Cl)ccc2c1)N1CCCCC1,7.22%
13,Cc1ccc(NC2=C(Cl)C(=O)OC2OC(=O)c2ccccc2C)cc1 (centres undefined),-33.8% (active)
14,CCNC(=O)CC1C(=O)N(c2ccc(F)cc2)C(=O)N1Cc1ccc(C)cc1 (centres undefined),-4.84%
15,N#Cc1cccc(NC(=O)CN2CCCCCC2)c1,-7.3%
16,CCOC(=O)c1c(NC(C)=O)c2c3c(sc2n1Cc1c(C)cc(C)cc1C)CCCC3,27.5%
17,COc1ccc(-n2cc(-c3ccccc3)c3c(=S)nc[nH]c32)cc1,-0.706%
18,CCCCSc1ncnc2c1sc1nc(N3CCOCC3)c3c(c12)CCCC3,3.48%
19,Cc1c(NC(=O)C(C)(C)C)cccc1-c1nc2ccccc2s1,0.443%
20,Cc1ccc(Cl)cc1NC(=S)N(CCN(C)C)Cc1cccs1,-0.901%
21,O=C(Nc1ccc2c(c1)OCO2)C1CC1(Cl)Cl (centres undefined),-9.18%
